Reference: PubChem BioAssay AID743144 (Broad Institute, 2013)
Potency and affinity values are given separately. Records with an inconclusive call do not appear. A call without a number means that no potency is given here. Calls of active or inactive are those of the source. How the calls were made is not given here.

Assay: COV362 cell viability loss – plate reader, dry powder, SA12, cytotoxicity control for PAX8 inhibitor project, dose response (AID 743144)
Details: COV362 ovarian cancer cells; series mostly up to 35 µM
For `C[C@H](CO)N1C[C@H](C)[C@@H](CN(C)Cc2ccc(C(F)(F)F)cc2)Oc2ccc(NS(=O)(=O)c3ccc(Cl)cc3)cc2CC1=O`, the outcome was “inactive”.
For `CCCC#Cc1ccc([C@@H]2[C@@H](C#N)N(S(=O)(=O)c3cccc(F)c3)[C@H]2CO)cc1`, the outcome was “inactive”.
In the case of `N#C[C@H]1N[C@H](CO)[C@@H]1c1ccc(C#Cc2ccccc2F)cc1`, the outcome is reported as “inactive”.
In the case of `CCN(CC(=O)Nc1c(F)cccc1F)C(=O)c1cc(S(=O)(=O)N(C)C)ccc1N1CCCC1`, the outcome is reported as “inactive”.
In the case of `Cc1ccc(S(=O)(=O)Nc2ccc3c(c2)C(=O)N([C@H](C)CO)C[C@@H](C)[C@H](CN(C)Cc2ccc(C(F)(F)F)cc2)OCCCC[C@H](C)O3)cc1`, the outcome is reported as “inactive”.
With `C[C@H](CO)N1C[C@H](C)[C@@H](CN(C)S(=O)(=O)c2ccc(Cl)cc2)OCCCC[C@H](C)Oc2ccc(NS(=O)(=O)c3ccccc3)cc2C1=O` the outcome was “inactive”.
With `C[C@@H]1CN([C@H](C)CO)C(=O)CCCn2cc(nn2)CO[C@H]1CN(C)C(=O)Nc1ccc(-c2cccs2)cc1` the outcome was “inactive”.
For `O=C(C[C@H]1CC[C@H]2[C@@H](COC[C@@H](O)CN2S(=O)(=O)c2cccc(Cl)c2)O1)Nc1ccc(-c2ccccc2)cc1`, the outcome was “inactive”.
In the case of `COc1cccc(-c2ccc([C@H]3[C@@H](CO)N(C(=O)Cc4ccccc4)[C@H]3C#N)cc2)c1`, the outcome is reported as “inactive”.
